Bioassay records (PubChem)
The full list was thinned out, with hits kept by preference.
Dicer processing – inhibitors of Dicer pre-microRNA processing, primary screen, biochemical, cat-ELCCA, chemiluminescence; Endoribonuclease Dicer (Homo sapiens), Q9UPY3; cat-ELCCA pre-miR-21 Dicer processing; hits give high values; z-score at 25 µM; 47,000 compounds, 6% hits; in the data active = z-score above about 3, passing the limit was not always enough;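 note: plate controls were vehicle for no effect and no enzyme for full effect; higher signal means more uncleaved substrate so more Dicer inhibition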
An asterisk follows results filed as active.

SMILES | Dicer processing
CCOC(=O)C1=C(C)Nc2ncnn2C1c1ccc(N(CC)CC)cc1 (stereo unspecified) | 2.06
CCOC(=O)c1nnn(-c2nonc2N)c1CN(C)c1ccccc1 | -0.22
COc1c(Cl)cc(Cl)c(OC)c1C(=O)NC(=O)Nc1c(Cl)cc(Cl)cc1Cl | 3.16*
Nc1[nH]c(=S)[nH]c(=O)c1C(c1ccc([N+](=O)[O-])cc1)c1c(N)[nH]c(=S)[nH]c1=O | 2.09
Cc1c(C(=O)O)c2cc(NS(=O)(=O)c3cccs3)ccc2n1S(=O)(=O)c1cccs1 | 7.47*
O=C(COC(=O)c1ccc(C(O)c2ccccc2)cc1)c1ccccc1 (stereo unspecified) | 3.98*
S=C(NCc1csc2ccccc12)c1ccccc1 | -1.4
O=C(CSc1nc(-c2ccco2)cc(C(F)(F)F)n1)N1CCN(c2cccc(Cl)c2)CC1 | 0.7
O=C(COC(=O)c1cc(Cl)ccc1O)c1ccc(-c2ccccc2)cc1 | 6.08*
CC1CC(C)CN(c2ncc3c(n2)CC(c2ccc(F)cc2)CC3=O)C1 (stereo unspecified) | -1.19
N#Cc1c(C(F)(F)F)cc(-c2ccccc2)nc1SCC(=O)N1CCCCC1 | 0.44
O=C(Nc1cccc(-c2nc3ncccc3o2)c1)c1ccc([N+](=O)[O-])o1 | -0.2
CC(=O)N1N=C(c2c(-c3ccccc3)c3cc(Cl)ccc3[nH]c2=O)CC1c1ccco1 (stereo unspecified) | 2.2
COc1ccc(NC(=O)c2cc3nc(-c4ccco4)cc(C(F)(F)F)n3n2)cc1OC | -0.42
O=[N+]([O-])c1ccc2nc(-c3ccccc3)c(-c3ccccc3)nc2c1 | -2.81
O=C(Nc1ccccc1S(=O)(=O)Cc1cccc(C(F)(F)F)c1)c1ccc(Cl)cc1 | 1.82
c1ccc(OCc2nnc3sc(-c4cccnc4)nn23)cc1 | -0.56
CCCSC(=NCC)Nc1c(C)cccc1C | 0.82
ONC(=Nc1cc(Cl)cc(Cl)c1)c1ccccc1 | 3.02*
CC(C)(C)OC(=O)NCCNc1ccc(C(F)(F)F)cc1N | 0.68
CCOC(=O)C1=C(C)NC2=C(C(=O)CCC2)C1c1cc(OC)c(OC)cc1Br (stereo unspecified) | 2.1
COc1ccc(OC)c(C2C(C#N)=C(C)NC3=C2C(=O)CC(c2ccccc2)C3)c1 (stereo unspecified) | 0.45
Oc1c(C(c2ccccn2)N2CCCC2)ccc2cccnc12 (stereo unspecified) | 0.52
C/C(=N\Nc1cc(C(F)(F)F)ccn1)c1ccc(Oc2c(Cl)cncc2Cl)cc1 | -0.6
COc1ccc(N=Nc2c(O)ccc3ccccc23)cc1 | 3.43*
SMILES | Dicer processing
CC(=O)N1Cc2ccccc2S12OC(=O)c1ccccc12 (stereo unspecified) | -0.84
C(=C\c1nnnn1-c1ccccc1)/NCc1ccccc1 | -0.29
Cc1csc(NC(=O)COCC(=O)O)c1-c1nc2ccccc2s1 | 1.3
Cc1cc(=O)[nH]c(N/N=C\c2cccc3ccccc23)n1 | 3.32*
S=c1[nH]c(=S)c2cnc(N3CCN(c4ccccc4)CC3)nc2[nH]1 | 0.45
Cc1ccc2occ(C3Nc4ccccc4NC4=C3C(=O)CC(c3ccccc3)C4)c(=O)c2c1 (stereo unspecified) | 1.13
O=c1oc2ccc(NS(=O)(=O)c3ccc(F)cc3)cc2s1 | 4.91*
CN(C)C(=O)N1CCN(C(=O)c2ccco2)CC1 | 3.09*
COc1ccc(OCc2nc3ccccc3[nH]2)cc1 | 1.12
CC(C)(CC(=O)O)CC(=O)Nc1ccc2c(c1)C(=O)OC2 | 2.25
CCC(c1ccccc1)c1nnc(N)s1 (stereo unspecified) | 4.21*
Cc1cc(Br)cnc1N=CNO | 0.37
Cc1ccc(S(=O)(=O)Nc2ccc3oc(=O)sc3c2)c(C)c1 | 1.13
CCn1c(SCC(=O)c2ccccc2)nc2sc3c(c2c1=O)CCC3 | -1.03
O=C1C2ON(c3ccccc3)C(c3ccccc3O)C2C(=O)N1c1ccc(F)cc1 (stereo unspecified) | -0.01
CC(C)S(=O)(=O)C/C(N)=N/OCc1ccc(Cl)cc1 | -0.68
CC(C)Oc1c(N2CCOCC2)c(=O)c1=O | 5.3*
CCOC(=O)c1ccc(N)cc1 | 0.55
O=c1onc(-c2ccccc2)n1-c1cccc([N+](=O)[O-])c1 | -0.1
O=C(NC(CO)C(=O)O)c1ccccc1 (stereo unspecified) | 2.07
CCOc1cc(C2c3c(oc4ccccc4c3=O)C(=O)N2c2nc(C)c(C)s2)ccc1O (stereo unspecified) | -0.68
CC(C)(C)Sc1nc2ccccc2[nH]c1=S | -0.78
C=CCN1CCc2c(cc(O)c(O)c2Br)[C@@H](c2ccccc2)C1 | -3.74
CN(S(=O)(=O)c1ccc(F)cc1)S(=O)(=O)c1ccc(Cl)cc1 | -1.35
Cc1ccc(N2C(=O)c3oc4ccccc4c(=O)c3C2c2ccccc2)nc1 (stereo unspecified) | 0.17
O=c1c(-c2cccc(Cl)c2)c(C(F)(F)F)oc2cc(O)ccc12 | -1.33
CC1=C(C(=O)OCC2CCCO2)C(c2ccccc2F)C2=C(CC(C)(C)CC2=O)N1 (stereo unspecified) | 4.67*
O=c1[nH]c(=O)n(Cc2c(Cl)cccc2Cl)cc1F | 0.05
Cc1cc2n(n1)C(c1cc(Br)ccc1O)Nc1c(C)cccc1-2 (stereo unspecified) | 8.68
